Data from PubChem BioAssay (Tox21).
“And” between values parts separate entries of the source, which are not always exact repeats. Equal entries are not always repeated. Inconclusive results are not listed. A call without a number means that no potency is given here. The source made the active and inactive calls. Calls come from the whole dose curve; as a rule, active = well fitted curve in the direction sought with a large enough effect in the repeat runs; inconclusive = weak or mixed curves; inactive = no such curve, though single readings can be large; an effect the other way counts as inactive or inconclusive.

Columns and labels:
[1] = qHTS RealTime-Glo MT Cell Viability Assay in HepG2 cells - 16 hour (AID 1224885); note: nearly all actives have a fitted effect of over 50% in size; note: potency is the fitted concentration of half-maximal effect
Method in brief: (§1)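 HepG2 cells were seeded at 600 cells/well together with NanoLuc luciferase and a cell-permeant prosubstrate, preincubated 5 h at 37 C/5% CO2, then pin-dosed with compounds in DMSO. Nonlytic luminescence from viable cells was read at each time point.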

[2] = A CellTox Green Cytotoxicity Assay to monitor cytotoxicity in HEK293 cells - 16 hour (AID 1224888); note: nearly all actives have a fitted effect of over 35% in size
Method in brief: (§2)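 Cytotoxicity was tracked continuously in HEK293 cells by a DNA-binding dye excluded from viable cells. Compounds were transferred in DMSO 5 h after seeding; fluorescence was recorded at intervals up to 40 h.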

[3] = qHTS RealTime-Glo MT Cell Viability Assay in HepG2 cells - 0 hour (AID 1224889); note: nearly all actives have a fitted effect of over 50% in size
Method in brief: as §1

[4] = A CellTox Green Cytotoxicity Assay to monitor cytotoxicity in HepG2 cells - 8 hour (AID 1224890); note: nearly all actives have a fitted effect of over 45% in size
Method in brief: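 Real-time, homogeneous cytotoxicity readout: dead-cell DNA staining by CellTox Green in HepG2 monolayers, fluorescence measured at timed intervals up to 40 h of continuous compound exposure.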

[5] = qHTS assay to identify small molecule antagonists of the estrogen receptor alpha (ER-alpha) signaling pathway using the BG1 cell line in the presence of 0.1 nM 17-beta-estradiol - cell viability counter screen (AID 1259241); note: nearly all actives have a fitted effect of over 40% in size
Method in brief: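 Cells were plated and left 24 hr, compounds in DMSO were pinned in, 17beta-estradiol was added to 0.1 nM final, and after 22 hr CellTiter-Fluor reagent was added for 30 min before fluorescence was read.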

[6] = qHTS assay to identify small molecule antagonists of the androgen receptor (AR) signaling pathway using the MDA cell line in the presence of 0.5 nM R1881 - cell viability counter screen (AID 1259242); note: nearly all actives have a fitted effect of over 45% in size; note: potency is the fitted concentration of half-maximal effect
Method in brief: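 Cytotoxicity toward MDA-kb2 cells is measured by CellTiter-Fluor live-cell protease fluorescence after 16 hr compound exposure at 37C in the presence of 0.5 nM R1881 stimulator.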

[7] = qHTS RealTime-Glo MT Cell Viability Assay in HEK293 cells - 24 hour (AID 1224886); note: nearly all actives have a fitted effect of over 50% in size; note: potency is the fitted concentration of half-maximal effect
Method in brief: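 HEK293 cells were seeded at 600 cells/well together with NanoLuc luciferase and cell-permeant prosubstrate, preincubated 5 h at 37 C/5% CO2, then given compound in DMSO by pintool. Luminescence from viable-cell prosubstrate reduction was read repeatedly over 40 h.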

[8] = qHTS RealTime-Glo MT Cell Viability Assay in HEK293 cells - 8 hour (AID 1224887); note: nearly all actives have a fitted effect of over 50% in size; note: potency is the fitted concentration of half-maximal effect
Method in brief: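 Nonlytic bioluminescent viability monitoring. HEK293 at 600 cells/well with reagent; 5 h settle; compound transfer by pintool; plates held at 37 C and read at set time points.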

[9] = A CellTox Green Cytotoxicity Assay to monitor cytotoxicity in HEK293 cells - 8 hour (AID 1224884); note: nearly all actives have a fitted effect of over 35% in size
Method in brief: as §2

Row | SMILES | Potency [1] | Potency [2] | Potency [3] | Potency [4] | Potency [5] | Potency [6] | Potency [7] | Potency [8] | Potency [9]
1 | CC(C)OC(=O)c1cc(C(=O)OC(C)C)cc([N+](=O)[O-])c1 | inactive | inactive | inactive | inactive | inactive | inactive | – | – | –
2 | CC1(C)C(=O)N(CO)C(=O)N1CO | inactive | – | inactive | inactive | inactive | inactive | inactive | inactive | –
3 | CC(C)CCOCCC(C)C | inactive | – | inactive | inactive | inactive | inactive | – | inactive | inactive
4 | CCCCCCCCCCCCN(CCO)CCO | 48.8 µM (active) | – | – | – | inactive | 60.9 µM (active) | 43.5 µM (active) | – | –
5 | Cc1cccc(C)c1NC(=O)CN1CCN(CCCC(c2ccc(F)cc2)c2ccc(F)cc2)CC1 | 21.3 µM (active) | – | inactive | – | inactive | – | – | 10.7 µM (active) | inactive
6 | COc1ccc(-n2nc(CCC(=O)N(C)O)cc2-c2ccc(Cl)cc2)cc1 | inactive | inactive | – | inactive | inactive | inactive | – | inactive | inactive
7 | O=C(Oc1ccccc1)c1cccc(C(=O)Oc2ccccc2)c1 | inactive | – | inactive | inactive | inactive | inactive | – | – | –
8 | CCOC(=O)N1CCC(=C2c3ccc(Cl)cc3CCc3cccnc32)CC1 | – | inactive | inactive | inactive | inactive | inactive | 21.9 µM (active) and 16.9 µM (active) | 21.9 µM (active) | inactive
9 | Oc1cc2ccccc2cc1O | inactive | – | inactive | inactive | inactive | inactive | – | – | inactive
10 | CC(C)(c1cc(Br)c(OCCO)c(Br)c1)c1cc(Br)c(OCCO)c(Br)c1 | – | inactive | inactive | inactive | inactive | – | 12 µM (active) | – | inactive
11 | C=CC(C)C#N (centres undefined) | inactive | inactive | inactive | inactive | inactive | inactive | – | inactive | inactive
12 | CNC(=O)c1cc(Oc2ccc(NC(=O)Nc3ccc(Cl)c(C(F)(F)F)c3)cc2)ccn1 | – | inactive | inactive | inactive | – | 26.6 µM (active) | 3.38 µM (active) | 4.25 µM (active) | inactive
13 | CNC(=S)NN | inactive | inactive | inactive | inactive | inactive | inactive | – | inactive | inactive
14 | Oc1c(Br)cc(Br)c2cccnc12 | inactive | inactive | inactive | – | inactive | inactive | – | inactive | inactive
15 | CCOB(OCC)OCC | inactive | inactive | inactive | inactive | inactive | inactive | – | – | inactive
16 | CC(O)C#CC(C)O (centres undefined) | – | inactive | inactive | – | inactive | inactive | – | inactive | inactive
